V-ATPase pHluor – regulators of yeast V-ATPase proton pumping, primary screen, pHLuorin cytosolic pH fluorescence; S. cerevisiae; response, % at 10 µM; 350,000 compounds, 0.37% hits; AID 504577, 2011; in the data active = response mostly above about 7.3%, no sharp cut-off; inactive = mostly below about 5.4%; also: actives read high
ATG4B inhibitor – ATG4B protease inhibitors, primary screen, biochemical, fluorescence, uHTS; 340,000 compounds, 0.51% hits; AID 504462, 2011; inhibition, % at 8.33 µM; ATG4B cleavage of LC3-PLA2, NBD-HPC fluorescence, 1 h; Cysteine protease ATG4B (Homo sapiens), Q9Y4P1; in the data active = inhibition above about 40%
Target sequence (Q9Y4P1 whole entry, looked up): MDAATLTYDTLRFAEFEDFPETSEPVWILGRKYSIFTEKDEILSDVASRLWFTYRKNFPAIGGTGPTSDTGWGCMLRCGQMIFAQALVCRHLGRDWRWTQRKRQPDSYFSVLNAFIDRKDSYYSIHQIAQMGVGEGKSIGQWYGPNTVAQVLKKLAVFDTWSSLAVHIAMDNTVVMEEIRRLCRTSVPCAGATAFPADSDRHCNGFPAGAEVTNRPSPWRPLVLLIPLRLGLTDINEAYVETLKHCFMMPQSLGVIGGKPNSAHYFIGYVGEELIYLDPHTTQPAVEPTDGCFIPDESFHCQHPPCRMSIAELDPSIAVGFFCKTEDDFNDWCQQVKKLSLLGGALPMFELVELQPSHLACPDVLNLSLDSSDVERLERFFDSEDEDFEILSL
AI-2 QS mod – Vibrio harveyi AI-2 quorum sensing modulators, primary screen, JMH597 strain, luminescence/OD600 ratio. Vibrio harveyi JMH597 AI-2 luminescence/OD600 ratio, 9 h; active compounds read low; strain lacks LuxN and CqsS sensors; 0 = neutral-control median. activity change, % at 7.5 µM. 300,000 compounds, 0.4% hits; in the data active = activity change below about -75%, passing the limit was not always enough;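 also: luminescence divided by OD600 gain over 9 h not by final OD600 alone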
Mot1-301 SUMO – yeast Mot1-301 growth rescue at high temperature, primary screen, SUMOylation pathway inhibitor project, S. cerevisiae, ATP luminescence, 38.5C; AID 2716, 2010; growth rescue, % at 18.8 µM; 320,000 compounds, 1% hits; S. cerevisiae Mot1-301 growth rescue; percent above DMSO median, 100 means doubled;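 active = every valid replicate shows activation above 250% relative to neutral control wells; inactive = the rest, any valid replicate at or below 250%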
Efflux pump mplx – inhibitors of Candida efflux pumps in yeast, primary screen, S. cerevisiae, Nile Red, multiplex; S. cerevisiae Candida pump triplex; inhibition, % at 10 µM; 330,000 compounds, 0.44% hits;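 active = plate passing quality check with inhibition over a set limit, or well fluorescence over plate mean plus 4 SD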;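 also: Nile Red retained in pooled yeast measured as flow cytometry median fluorescence; higher means more Nile Red kept so more efflux inhibition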
Yeast cmpd fluor – flagged as fluorescent in efflux inhibitor counter-screen; AID 588517; 1,700 compounds, 4% hits; S. cerevisiae AD/pABC3, compound fluorescence, flow cytometry; shares compounds with Efflux pump mplx; fluorescence ratio to DMSO, % at 10 µM;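 active = fluorescence ratio to DMSO above its plate's cutoff, the plate mean ratio plus 5 SD, cut at about 210% in these data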;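 also: unstained yeast with no Nile Red so the signal is compound autofluorescence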
CaMdr1 efflux inh – inhibitors of Candida albicans Mdr1 efflux, confirmation, flow cytometry, singleplex, Cherry Pick1 set. inhibition, % at 10 µM. shares compounds with Efflux pump mplx. 1,700 compounds, 1% hits. S. cerevisiae AD/CaMDR1, Nile Red efflux; in the data active = inhibition above about 26%;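 also: higher means more Nile Red retained so more efflux inhibition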
Cdr2 pump inh – inhibitors of Candida albicans Cdr2 efflux pump, confirmation, S. cerevisiae AD/CaCDR2, flow cytometry, cherry pick 1, singleplex; shares compounds with Efflux pump mplx; Nile Red retention; Nile Red retention ratio vs DMSO, % at 10 µM; 1,700 compounds, 4% hits; AID 588520, 2011; in the data active = Nile Red retention ratio vs DMSO above about 190%;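 also: higher ratio means more blocking of Cdr2 efflux of the dye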
CaCdr1 efflux inh – inhibitors of Candida albicans Cdr1 efflux pump, confirmation, S. cerevisiae AD/CaCDR1, flow cytometry, cherry pick 1, singleplex; 1,700 compounds, 1% hits; shares compounds with Efflux pump mplx; inhibition, % at 10 µM; AID 588522, 2011; Nile Red efflux;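 active = inhibition above the screen-wide mean plus twice its standard deviation, cut at about 32% in these data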
Each line names hits and unclear results; the compound was inactive in the other large screens (follow-up assays come after a bar, where shown). Compounds with a hit are over-represented: about 2.5% of the library has one in this group of screens.

COc1cc(C(C)=O)ccc1OCC(=O)Nc1ccc(Cl)c(S(=O)(=O)N2CCOCC2)c1	Efflux pump mplx 1.0 (no result: AI-2 QS mod) | Yeast cmpd fluor inactive | CaMdr1 efflux inh inactive | Cdr2 pump inh inactive | CaCdr1 efflux inh inactive
O=C(NCCS(=O)(=O)N1CCN(c2ccccc2F)CC1)c1ccc2c(c1)OCO2	none
O=C(Nc1sc2c(c1C(=O)O)CCC2)c1ccccc1Cl	Efflux pump mplx 0.5 | Yeast cmpd fluor inactive | CaMdr1 efflux inh inactive | Cdr2 pump inh inactive | CaCdr1 efflux inh inactive
COC(=O)C1=C(C)NC(C)=C(C(=O)OC)C1c1ccc(-c2cccc([N+](=O)[O-])c2)o1	none
O=C(NC1CCCCC1)C(c1ccc(O)c(O)c1)N(C(=O)Cn1nnc2ccccc21)c1cccc(O)c1 (configuration not stated)	none
Cc1ccccc1C(=O)NC(=S)NC1CCSC1=O (configuration not stated)	none
CC(C)CNC(=O)c1ccc2c(c1)C(=O)N(Cc1ccco1)C2=O	none
CC(C)CC(NC(=O)C1CCC(C)CC1)C(=O)Nc1cccnc1 (configuration not stated)	none
Cc1ccc(NC(=O)COC(=O)c2cc(Cl)ccc2Cl)c(Br)c1	Efflux pump mplx 1.3 | Yeast cmpd fluor inactive | CaMdr1 efflux inh inactive | Cdr2 pump inh inactive | CaCdr1 efflux inh inactive
O=C(O)C(Nc1nc(C(F)(F)F)nc2ccccc12)c1ccccc1 (configuration not stated)	none
CCn1ccc(C(=O)Nc2sc3c(c2C(=O)OC)CCC3)n1	Efflux pump mplx 0.6 | Yeast cmpd fluor inactive | CaMdr1 efflux inh inactive | Cdr2 pump inh inactive | CaCdr1 efflux inh inactive
S=C(NNc1ccc2ccccc2c1)NC1CCCCC1	none
COc1ccc(-n2cc(-c3ccc(Br)cc3)[nH]c2=S)cc1	none
Cc1ccc2oc(C(=O)N3CCC(O)(c4cccc(C(F)(F)F)c4)CC3)c(C)c2c1	Efflux pump mplx 0.5 | Yeast cmpd fluor inactive | CaMdr1 efflux inh inactive | Cdr2 pump inh inactive | CaCdr1 efflux inh inactive
O=C(CN(c1cccc(C(F)(F)F)c1)S(=O)(=O)c1ccc(Cl)c([N+](=O)[O-])c1)NCc1ccccc1	none
Cc1c(NC(=O)COC(=O)C23CC4CC(CC(O)(C4)C2)C3)c(=O)n(-c2ccccc2)n1C	none
N#C/C(=C/c1ccc(-c2ccc(S(N)(=O)=O)cc2)o1)c1nc2ccccc2s1	Efflux pump mplx 2.6 (no result: AI-2 QS mod) | Yeast cmpd fluor inactive | CaMdr1 efflux inh inactive | Cdr2 pump inh inactive | CaCdr1 efflux inh inactive
COc1ccccc1NC(=O)COC(=O)c1cc([N+](=O)[O-])ccc1N1CCCC1	Efflux pump mplx 0.9 (no result: AI-2 QS mod) | Yeast cmpd fluor inactive | CaMdr1 efflux inh inactive | Cdr2 pump inh inactive | CaCdr1 efflux inh inactive
O=C(O)c1cccc(Nc2ccncc2[N+](=O)[O-])c1	Efflux pump mplx 1.2 | Yeast cmpd fluor inactive | CaMdr1 efflux inh inactive | Cdr2 pump inh inactive | CaCdr1 efflux inh inactive
O=C1/C(=C\c2ccco2)SC(=S)N1c1ccc(O)cc1	Efflux pump mplx 0.4 | Yeast cmpd fluor inactive | CaMdr1 efflux inh inactive | Cdr2 pump inh inactive | CaCdr1 efflux inh inactive
Cc1cc(Cl)ccc1Oc1ncc(CN2CCN(c3ccccc3)CC2)s1	Efflux pump mplx 0.5 | Yeast cmpd fluor inactive | CaMdr1 efflux inh inactive | Cdr2 pump inh inactive | CaCdr1 efflux inh inactive
CCOC(=O)c1ccc(NC(=S)N2CCSC2c2ccc(Br)cc2)cc1 (configuration not stated)	none
O=C(Nc1ccc(S(=O)(=O)Nc2ncccn2)cc1)C12CC3CC(CC(Cl)(C3)C1)C2	none (no result: AI-2 QS mod)
CCc1nc(-n2[nH]c(=O)c3ccccc3c2=O)c2c3c(sc2n1)CCCC3	none
CCc1cc2c(=O)n(Cc3ccccc3)c(SC3CCOC3=O)nc2s1 (configuration not stated)	Efflux pump mplx 0.9 | Yeast cmpd fluor inactive | CaMdr1 efflux inh inactive | Cdr2 pump inh inactive | CaCdr1 efflux inh inactive
CCCN(C(=O)CSc1nnc2ccccn12)C1CCS(=O)(=O)C1 (configuration not stated)	none (no result: AI-2 QS mod)
CC(C)(C)C(=O)CSc1nc2c(c(-c3cccs3)c1C#N)CCC2	Efflux pump mplx 0.5 | Yeast cmpd fluor inactive | CaMdr1 efflux inh inactive | Cdr2 pump inh inactive | CaCdr1 efflux inh inactive
O=C(NCCCNC(=O)c1ccccn1)c1ccc(F)cc1	none
CN(Cc1ccccc1)C(=O)COC(=O)C1CCN(S(=O)(=O)c2ccc3c(c2)OCCO3)CC1	none
CCSc1cc(N2CCCC2)nc(-c2ccc(Cl)cc2)n1	none (no result: AI-2 QS mod) | Yeast cmpd fluor inactive | CaMdr1 efflux inh inactive | Cdr2 pump inh inactive | CaCdr1 efflux inh inactive
COc1ccc(CC(=O)OCC(=O)Nc2ncc(Cl)c(C)c2Cl)cc1	none (no result: AI-2 QS mod, Mot1-301 SUMO, Efflux pump mplx)
CC(C)(C)c1ccc(COC(=O)Nc2ccc(F)cc2)cc1	none
CN(C)/C=C1/Sc2ccccc2C1=O	none
CC(=O)c1sc(N2CCOCC2)nc1-c1ccccc1	none
CCCCn1c(=N)n(CC(O)COc2ccc(C)cc2)c2ccccc21 (configuration not stated)	Efflux pump mplx 1.2 | Yeast cmpd fluor inactive | CaMdr1 efflux inh inactive | Cdr2 pump inh inactive | CaCdr1 efflux inh inactive
CCOC(=O)c1ccccc1NS(=O)(=O)c1ccccc1F	Efflux pump mplx 5.9 (no result: V-ATPase pHluor) | Yeast cmpd fluor inactive | CaMdr1 efflux inh inactive | Cdr2 pump inh inactive | CaCdr1 efflux inh inactive
CCC(C)NC(=O)C1CCC(CNS(=O)(=O)c2ccc3c(c2)N(C(C)=O)CCO3)CC1 (configuration not stated)	none

Source: PubChem
